From paper PMC11006913
Substitutions are numbered along the chain they refer to.

Assays:
Test in all cases: PBM; 200 nM protein, PBS
Settings in all cases: dsDNA, one strand shown
PAX4 [1] = target: T1, PAX4 (Homo sapiens, UniProt O43316 9-242, R200K)
T1 sequence: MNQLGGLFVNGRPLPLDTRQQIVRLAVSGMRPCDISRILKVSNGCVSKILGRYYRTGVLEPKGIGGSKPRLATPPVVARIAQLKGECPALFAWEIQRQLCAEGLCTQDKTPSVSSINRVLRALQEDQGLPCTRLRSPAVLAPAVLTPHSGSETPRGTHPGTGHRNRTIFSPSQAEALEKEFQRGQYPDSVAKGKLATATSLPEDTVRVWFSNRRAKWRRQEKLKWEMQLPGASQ

PAX4 [2] = target: T2, PAX4 (Homo sapiens, UniProt O43316 9-242)
T2 sequence: T1 sequence with K192R

PAX4 [3] = target: T3, PAX4 (Homo sapiens, UniProt O43316 9-242, R200Q)
T3 sequence: T1 sequence with K192Q

PAX4 [4] = target: T4, PAX4 (Homo sapiens, UniProt O43316 9-242, F177V)
T4 sequence: T1 sequence with F169V, K192R

PAX4 [5] = target: T5, PAX4 (Homo sapiens, UniProt O43316 9-242, F177Y)
T5 sequence: T1 sequence with F169Y, K192R

PAX4 [6] = target: T6, PAX4 (Homo sapiens, UniProt O43316 9-242, R227W)
T6 sequence: T1 sequence with K192R, R219W

PRRX1 [7] = target: PRRX1 (Homo sapiens, UniProt P54821 80-166, F113S)
PRRX1 (Homo sapiens, UniProt P54821 80-166, F113S), sequence (P54821 80-166 F113S): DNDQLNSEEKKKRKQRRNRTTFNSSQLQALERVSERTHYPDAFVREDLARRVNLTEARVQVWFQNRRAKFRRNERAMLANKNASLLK

HOXB6 = HOXB6 (Homo sapiens, UniProt P17509 132-218, K202E)
HOXB6, sequence (P17509 132-218 K202E): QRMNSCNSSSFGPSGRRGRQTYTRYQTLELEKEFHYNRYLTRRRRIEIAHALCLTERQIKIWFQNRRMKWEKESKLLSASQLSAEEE

ALX3 [8] = target: ALX3 (Homo sapiens, UniProt O95076 139-225, N203Q)
ALX3 (Homo sapiens, UniProt O95076 139-225, N203Q), sequence (O95076 139-225 N203Q): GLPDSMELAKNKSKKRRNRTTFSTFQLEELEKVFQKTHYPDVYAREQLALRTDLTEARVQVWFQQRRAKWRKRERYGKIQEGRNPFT

ALX3 [9] = target: ALX3 (Homo sapiens, UniProt O95076 139-225, N203S)
ALX3 (Homo sapiens, UniProt O95076 139-225, N203S), sequence (O95076 139-225 N203S): as the sequence (O95076 139-225 N203Q) above, with Q65S counted along it

PRRX1 [10] = target: PRRX1 (Homo sapiens, UniProt P54821 80-166)
PRRX1 (Homo sapiens, UniProt P54821 80-166), sequence (P54821 80-166): as the sequence (P54821 80-166 F113S) above, with S34F counted along it

CRX = CRX (Homo sapiens, UniProt O43186 26-111, R41L)
CRX, sequence (O43186 26-111 R41L): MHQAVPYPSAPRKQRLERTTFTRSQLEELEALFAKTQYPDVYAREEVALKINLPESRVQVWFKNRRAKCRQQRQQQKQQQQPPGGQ

CCGAAGCC
binding signal (PAX4 [1]): 9.25 upbm affinity estimate (log intensity, higher = more binding, comparable within an allelic series) | binding signal (PAX4 [2]): 9.26 upbm affinity estimate (log intensity, higher = more binding, comparable within an allelic series) | binding signal (PAX4 [3]): 9.27 upbm affinity estimate (log intensity, higher = more binding, comparable within an allelic series) | binding signal (PAX4 [4]): 9.17 upbm affinity estimate (log intensity, higher = more binding, comparable within an allelic series) | binding signal (PAX4 [5]): 9.2 upbm affinity estimate (log intensity, higher = more binding, comparable within an allelic series) | binding signal (PAX4 [6]): 9.18 upbm affinity estimate (log intensity, higher = more binding, comparable within an allelic series)

AGTGTTAG
binding signal (PAX4 [1]): 10.5 upbm affinity estimate (log intensity, higher = more binding, comparable within an allelic series) | binding signal (PAX4 [2]): 10.6 upbm affinity estimate (log intensity, higher = more binding, comparable within an allelic series) | binding signal (PAX4 [4]): 9.92 upbm affinity estimate (log intensity, higher = more binding, comparable within an allelic series) | binding signal (PAX4 [5]): 10 upbm affinity estimate (log intensity, higher = more binding, comparable within an allelic series) | binding signal (PAX4 [6]): 10.1 upbm affinity estimate (log intensity, higher = more binding, comparable within an allelic series)

CGCGCGCC
binding signal (PAX4 [1]): 9.3 upbm affinity estimate (log intensity, higher = more binding, comparable within an allelic series) | binding signal (PAX4 [2]): 9.28 upbm affinity estimate (log intensity, higher = more binding, comparable within an allelic series) | binding signal (PAX4 [3]): 9.36 upbm affinity estimate (log intensity, higher = more binding, comparable within an allelic series) | binding signal (PAX4 [4]): 9.21 upbm affinity estimate (log intensity, higher = more binding, comparable within an allelic series) | binding signal (PAX4 [5]): 9.31 upbm affinity estimate (log intensity, higher = more binding, comparable within an allelic series) | binding signal (PAX4 [6]): 9.28 upbm affinity estimate (log intensity, higher = more binding, comparable within an allelic series)

AGACAGCT
binding signal (PAX4 [1]): 9.26 upbm affinity estimate (log intensity, higher = more binding, comparable within an allelic series) | binding signal (PAX4 [2]): 9.25 upbm affinity estimate (log intensity, higher = more binding, comparable within an allelic series) | binding signal (PAX4 [3]): 9.61 upbm affinity estimate (log intensity, higher = more binding, comparable within an allelic series) | binding signal (PAX4 [4]): 9.5 upbm affinity estimate (log intensity, higher = more binding, comparable within an allelic series) | binding signal (PAX4 [5]): 9.46 upbm affinity estimate (log intensity, higher = more binding, comparable within an allelic series) | binding signal (PAX4 [6]): 9.5 upbm affinity estimate (log intensity, higher = more binding, comparable within an allelic series)

CTGGGCCC
binding signal (PAX4 [1]): 9.08 upbm affinity estimate (log intensity, higher = more binding, comparable within an allelic series) | binding signal (PAX4 [2]): 8.93 upbm affinity estimate (log intensity, higher = more binding, comparable within an allelic series) | binding signal (PAX4 [3]): 9.11 upbm affinity estimate (log intensity, higher = more binding, comparable within an allelic series) | binding signal (PAX4 [4]): 8.97 upbm affinity estimate (log intensity, higher = more binding, comparable within an allelic series) | binding signal (PAX4 [5]): 9.09 upbm affinity estimate (log intensity, higher = more binding, comparable within an allelic series) | binding signal (PAX4 [6]): 9.02 upbm affinity estimate (log intensity, higher = more binding, comparable within an allelic series)

GGAAAATA
binding signal (PAX4 [1]): 10.5 upbm affinity estimate (log intensity, higher = more binding, comparable within an allelic series) | binding signal (PAX4 [2]): 10.7 upbm affinity estimate (log intensity, higher = more binding, comparable within an allelic series) | binding signal (PAX4 [4]): 10.1 upbm affinity estimate (log intensity, higher = more binding, comparable within an allelic series) | binding signal (PAX4 [5]): 10.1 upbm affinity estimate (log intensity, higher = more binding, comparable within an allelic series)

ATTGATTA
binding signal (PRRX1 [7]): 11.1 upbm affinity estimate (log intensity, higher = more binding, comparable within an allelic series)

CGCCTGCA
binding signal (PAX4 [1]): 9.25 upbm affinity estimate (log intensity, higher = more binding, comparable within an allelic series) | binding signal (PAX4 [2]): 9.25 upbm affinity estimate (log intensity, higher = more binding, comparable within an allelic series) | binding signal (PAX4 [3]): 9.33 upbm affinity estimate (log intensity, higher = more binding, comparable within an allelic series) | binding signal (PAX4 [4]): 9.34 upbm affinity estimate (log intensity, higher = more binding, comparable within an allelic series) | binding signal (PAX4 [5]): 9.3 upbm affinity estimate (log intensity, higher = more binding, comparable within an allelic series) | binding signal (PAX4 [6]): 9.34 upbm affinity estimate (log intensity, higher = more binding, comparable within an allelic series)

ATAATTTA
binding signal (PRRX1 [7]): 11.2 upbm affinity estimate (log intensity, higher = more binding, comparable within an allelic series) | binding signal (HOXB6): 10 upbm affinity estimate (log intensity, higher = more binding, comparable within an allelic series) | binding signal (ALX3 [8]): 8.61 upbm affinity estimate (log intensity, higher = more binding, comparable within an allelic series) | binding signal (PAX4 [4]): 10.8 upbm affinity estimate (log intensity, higher = more binding, comparable within an allelic series) | binding signal (PAX4 [5]): 11 upbm affinity estimate (log intensity, higher = more binding, comparable within an allelic series) | binding signal (PAX4 [6]): 11 upbm affinity estimate (log intensity, higher = more binding, comparable within an allelic series) | binding signal (ALX3 [9]): 8.73 upbm affinity estimate (log intensity, higher = more binding, comparable within an allelic series) | binding signal (PRRX1 [10]): 13.2 upbm affinity estimate (log intensity, higher = more binding, comparable within an allelic series)

GCCAGAGC
binding signal (PAX4 [1]): 9.17 upbm affinity estimate (log intensity, higher = more binding, comparable within an allelic series) | binding signal (PAX4 [2]): 9.13 upbm affinity estimate (log intensity, higher = more binding, comparable within an allelic series) | binding signal (PAX4 [3]): 9.26 upbm affinity estimate (log intensity, higher = more binding, comparable within an allelic series) | binding signal (PAX4 [4]): 9.3 upbm affinity estimate (log intensity, higher = more binding, comparable within an allelic series) | binding signal (PAX4 [5]): 9.28 upbm affinity estimate (log intensity, higher = more binding, comparable within an allelic series) | binding signal (PAX4 [6]): 9.34 upbm affinity estimate (log intensity, higher = more binding, comparable within an allelic series)

ACGTATTA
binding signal (PAX4 [1]): 11.7 upbm affinity estimate (log intensity, higher = more binding, comparable within an allelic series) | binding signal (PAX4 [5]): 11 upbm affinity estimate (log intensity, higher = more binding, comparable within an allelic series) | binding signal (PAX4 [6]): 11.1 upbm affinity estimate (log intensity, higher = more binding, comparable within an allelic series)

CGTATTAA
binding signal (PAX4 [1]): 11.8 upbm affinity estimate (log intensity, higher = more binding, comparable within an allelic series) | binding signal (PAX4 [2]): 12.2 upbm affinity estimate (log intensity, higher = more binding, comparable within an allelic series) | binding signal (PAX4 [3]): 11.5 upbm affinity estimate (log intensity, higher = more binding, comparable within an allelic series) | binding signal (PAX4 [4]): 10.5 upbm affinity estimate (log intensity, higher = more binding, comparable within an allelic series) | binding signal (PAX4 [5]): 11 upbm affinity estimate (log intensity, higher = more binding, comparable within an allelic series) | binding signal (PAX4 [6]): 11 upbm affinity estimate (log intensity, higher = more binding, comparable within an allelic series) | binding signal (CRX): 11.2 upbm affinity estimate (log intensity, higher = more binding, comparable within an allelic series)
